“And” between values parts separate entries of the source, which are not always exact repeats. Equal entries are not always repeated. A structure can be active in one record and inactive in another. The source made the active and inactive calls. Entries that show only a call come without a potency. Unless noted, the call rests on the fitted dose curve.
Potency means the concentration at half of the fitted maximal effect.

Estrogen receptor (Homo sapiens), sequence (P03372 whole entry, looked up): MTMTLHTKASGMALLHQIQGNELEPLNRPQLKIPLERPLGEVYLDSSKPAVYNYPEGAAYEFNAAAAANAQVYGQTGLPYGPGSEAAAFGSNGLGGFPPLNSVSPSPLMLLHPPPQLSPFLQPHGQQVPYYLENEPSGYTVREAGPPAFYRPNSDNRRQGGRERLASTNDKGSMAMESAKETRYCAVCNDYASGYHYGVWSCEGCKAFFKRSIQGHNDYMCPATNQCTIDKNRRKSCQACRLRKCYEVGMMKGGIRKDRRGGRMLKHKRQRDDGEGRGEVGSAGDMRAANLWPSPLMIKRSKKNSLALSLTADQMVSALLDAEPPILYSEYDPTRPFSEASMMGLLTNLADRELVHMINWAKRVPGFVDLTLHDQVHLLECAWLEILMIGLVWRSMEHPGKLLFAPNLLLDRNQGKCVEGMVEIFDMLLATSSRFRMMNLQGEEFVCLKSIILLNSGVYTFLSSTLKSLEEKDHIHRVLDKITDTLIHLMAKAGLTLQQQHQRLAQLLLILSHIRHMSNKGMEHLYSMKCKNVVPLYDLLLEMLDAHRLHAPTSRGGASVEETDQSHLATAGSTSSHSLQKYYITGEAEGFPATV

The first test addresses Estrogen receptor (Homo sapiens) (UniProt P03372). Briefly: qHTS assay to identify small molecule agonists of the estrogen receptor alpha (ER-alpha) signaling pathway (AID 743075).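 Further: HEK293 GripTite cells with ER-alpha and UAS-driven beta-lactamase reporter.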 As to conditions: HEK293 ER-alpha-UAS-bla, beta-lactamase FRET ratio, 18 h; series mostly up to 70.1 µM; activation: at the top concentration. For orientation: Quantitative high-throughput screening tests each substance at several concentrations.
Take `Cn1c([N+](=O)[O-])cnc1COC(N)=O`: the Potency result is “inactive”.

Turning to `CC(C)Cc1ccccc1`, the “activation” value was -1.7% (inactive).

Consider `O=[N+]([O-])C(CO)(CO)CO`, for which the Potency entry was “inactive”.

Take `O=S(=O)(O)CCS`: the Potency entry is “inactive”.

`OC[C@@H](O)[C@@H](O)[C@H](O)[C@@H](O)CO`: the Potency entry was “inactive”.

Regarding `CC1Cc2ccccc2N1NC(=O)c1ccc(Cl)c(S(N)(=O)=O)c1` (centres undefined), the Potency result was “inactive”.

Regarding `COC(=O)c1ccccc1O`, the Potency result is “inactive”.

`COC(=O)c1ccc(C(=O)OC)cc1`: the Potency entry is “inactive”.

In the case of `c1ccc2ccccc2c1`, the Potency result was “inactive”.

Turning to `CC(C)(CO)COC(=O)C(C)(C)CO`, the Potency result was “inactive”.

With `O=[N+]([O-])c1cccc(Cl)c1`, the Potency result was “inactive”.

Consider `CC1COc2ccccc2N1C(=O)C(Cl)Cl` (centres undefined), for which the Potency is 24.5 µM [inconclusive] (active).

With `CCCCCCCCC`, the Potency result is “inactive”.

On to `Cc1cc(=O)[nH]c(C(C)C)n1`, for which the Potency entry was “inactive”.

Take `Nc1c(S(=O)(=O)O)cc(Br)c2c1C(=O)c1ccccc1C2=O`: the Potency entry was “inactive”.

Take `Nc1cc(-c2ccncc2)c[nH]c1=O`: the Potency result was “inactive”.

Regarding `CCCCOCCO`, the Potency entry is “inactive”.

Take `CC(=O)Nc1ccc(C(=O)O)cc1`: the Potency result is “inactive”.

For `COCC(=O)O`, the Potency entry is “inactive”.

For `C=CC(=O)OCCCCCCCC(C)C`, the Potency result was “inactive”.

For the molecule `CCCCCCCCCCCCOCC1CO1` (centres undefined), the Potency entry is “inactive”.

In the case of `CCC(C)C=O` (centres undefined), the Potency entry is “inactive”.

Turning to `O=S(=O)(O)c1cc(S(=O)(=O)O)c2c(N=Nc3ccccc3)c(O)ccc2c1`, the Potency result was “inactive”.

As to `CC1(C)CC(N=C=O)CC(C)(CN=C=O)C1` (centres undefined), the Potency entry is “inactive”.

For `Clc1cc(Cl)c(Cl)cc1Cl`, the “activation” value is -1.06% (inactive).

Take `O=C(Cl)c1c(Cl)c(Cl)c(C(=O)Cl)c(Cl)c1Cl`: the Potency result is “inactive”.

For `CS(=O)(=O)c1ccc([C@@H](O)[C@@H](CO)NC(=O)C(Cl)Cl)cc1`, the Potency result was “inactive”.

`C=C1C2CCC(C2)C1(C)C` (centres undefined): the Potency result was “inactive”.

As for `CCOC(=O)[C@H](CCc1ccccc1)N[C@@H](C)C(=O)N1Cc2ccccc2C[C@H]1C(=O)O`, the Potency entry was “inactive”.

Turning to `C=C(C)C(=O)OCCCCCCCCCCCC`, the Potency entry was “inactive”.

With `OC1CCCC1`, the Potency result is “inactive”.

On to `COCC(C)O` (centres undefined), for which the “activation” value was -3.59% [at 79.1 µM] (inactive).

For the molecule `Cc1ccc(C)c(C)c1`, the Potency result is “inactive”.

As for `O=Nc1ccc(O)cc1`, the “activation” value is -1.93% (inactive).

With `OCCOCCOCCOCCO`, the Potency result is “inactive”.

As to `CCCCOCCOCCOC(=O)CCCCC(=O)OCCOCCOCCCC`, the “activation” value was -1.87% (inactive).

As to `CC[Si](OC(C)=O)(OC(C)=O)OC(C)=O`, the Potency result is “inactive”.

As to `OC[C@@H](O)[C@H](O)[C@H](O)[C@@H](O)CO`, the Potency result is “inactive”.

The next test has the same target. Briefly: qHTS assay to identify small molecule agonists of the estrogen receptor alpha (ER-alpha) signaling pathway using the BG1 cell line (AID 743079; active means well fitted activation curve with a large enough effect in the repeat runs; inconclusive means weak or mixed curves, or effect the other way; inactive means no such curve, though single readings can be large or run the other way; further: nearly all actives have a fitted effect of over 20% in size). As to conditions: BG1Luc4E2 cells, ERE-luciferase agonist, 22 h; series mostly up to 70.3 µM; activation: at the top concentration.
Regarding `Cn1c([N+](=O)[O-])cnc1COC(N)=O`, the Potency entry was “inactive”.

Take `CC(C)Cc1ccccc1`: the Potency result is “inactive”.

On to `O=[N+]([O-])C(CO)(CO)CO`, for which the Potency result was “inactive”.

With `O=S(=O)(O)CCS`, the Potency entry was “inactive”.

With `OC[C@@H](O)[C@@H](O)[C@H](O)[C@@H](O)CO`, the Potency entry is “inactive”.

Regarding `CC1Cc2ccccc2N1NC(=O)c1ccc(Cl)c(S(N)(=O)=O)c1` (centres undefined), the Potency entry was “inactive”.

As to `COC(=O)c1ccccc1O`, the Potency was 23.7 µM (active) and inactive.

In the case of `COC(=O)c1ccc(C(=O)OC)cc1`, the “activation” value was -0.235% (inactive).

Take `c1ccc2ccccc2c1`: the Potency result was “inactive”.

With `CC(C)(CO)COC(=O)C(C)(C)CO`, the Potency result was “inactive”.

Take `O=[N+]([O-])c1cccc(Cl)c1`: the Potency result is “inactive”.

With `CC1COc2ccccc2N1C(=O)C(Cl)Cl` (centres undefined), the Potency result was “inactive”.

As to `CCCCCCCCC`, the Potency entry was “inactive”.

For the molecule `Cc1cc(=O)[nH]c(C(C)C)n1`, the “activation” value is 11% [at 95 µM] (inactive).

With `Nc1c(S(=O)(=O)O)cc(Br)c2c1C(=O)c1ccccc1C2=O`, the Potency result was “inactive”.

For the molecule `Nc1cc(-c2ccncc2)c[nH]c1=O`, the Potency result is “inactive”.

For `CCCCOCCO`, the Potency result was “inactive”.

With `CC(=O)Nc1ccc(C(=O)O)cc1`, the Potency entry was “inactive”.

In the case of `COCC(=O)O`, the Potency result is “inactive”.

Take `C=CC(=O)OCCCCCCCC(C)C`: the Potency result is “inactive”.

Take `CCCCCCCCCCCCOCC1CO1` (centres undefined): the “activation” value is 13% (inactive).

Consider `CCC(C)C=O` (centres undefined), for which the Potency result was “inactive”.

Take `O=S(=O)(O)c1cc(S(=O)(=O)O)c2c(N=Nc3ccccc3)c(O)ccc2c1`: the “activation” value was 1.77% [at 95 µM] (inactive).

With `CC1(C)CC(N=C=O)CC(C)(CN=C=O)C1` (centres undefined), the Potency result was “inactive”.

Regarding `Clc1cc(Cl)c(Cl)cc1Cl`, the Potency was 62.1 µM (active) and inactive.

Regarding `O=C(Cl)c1c(Cl)c(Cl)c(C(=O)Cl)c(Cl)c1Cl`, the Potency entry is “inactive”.

On to `CS(=O)(=O)c1ccc([C@@H](O)[C@@H](CO)NC(=O)C(Cl)Cl)cc1`, for which the Potency entry was “inactive”.

As for `C=C1C2CCC(C2)C1(C)C` (centres undefined), the Potency result is “inactive”.

On to `CCOC(=O)[C@H](CCc1ccccc1)N[C@@H](C)C(=O)N1Cc2ccccc2C[C@H]1C(=O)O`, for which the Potency entry was “inactive”.

Regarding `C=C(C)C(=O)OCCCCCCCCCCCC`, the Potency entry was “inactive”.

Regarding `OC1CCCC1`, the Potency result was “inactive”.

Regarding `COCC(C)O` (centres undefined), the Potency entry is “inactive and 61.1 µM (active)”.

Consider `Cc1ccc(C)c(C)c1`, for which the Potency entry is “inactive”.

`O=Nc1ccc(O)cc1`: the Potency entry is “inactive”.

Regarding `OCCOCCOCCOCCO`, the Potency entry is “inactive”.

For the molecule `CCCCOCCOCCOC(=O)CCCCC(=O)OCCOCCOCCCC`, the Potency result is “inactive”.

With `CC[Si](OC(C)=O)(OC(C)=O)OC(C)=O`, the Potency result is “inactive”.

As for `OC[C@@H](O)[C@H](O)[C@H](O)[C@@H](O)CO`, the Potency result is “inactive”.

Tested on in another test: not listed separately
Briefly: qHTS assay to identify small molecule antagonists of the estrogen receptor alpha (ER-alpha) signaling pathway using the BG1 cell line (AID 743080).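 Further: BG1 cells stimulated with 17beta-estradiol alongside compound; nearly all actives have a fitted effect of over 25% in size.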 As to conditions: BG1Luc4E2 ERE-luciferase antagonist mode, luminescence; series mostly up to 70.3 µM; activity change, negative = inhibition: at the top concentration. The procedure, abridged: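 Luciferase inhibition measured with ONE-Glo after 30 min at RT in BG1Luc4E2 cells given test compounds and 17beta-estradiol for 21.5 h at 37 C; CellTiter-Fluor viability read in the same wells beforehand.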
Take `Cn1c([N+](=O)[O-])cnc1COC(N)=O`: the Potency entry is “inactive”.

In the case of `CC(C)Cc1ccccc1`, the Potency result was “inactive”.

With `O=[N+]([O-])C(CO)(CO)CO`, the Potency entry is “inactive”.

Regarding `O=S(=O)(O)CCS`, the Potency entry was “inactive”.

Turning to `OC[C@@H](O)[C@@H](O)[C@H](O)[C@@H](O)CO`, the Potency result is “inactive”.

`CC1Cc2ccccc2N1NC(=O)c1ccc(Cl)c(S(N)(=O)=O)c1` (centres undefined): the Potency result is “inactive”.

For the molecule `COC(=O)c1ccccc1O`, the Potency entry was “inactive”.

Consider `COC(=O)c1ccc(C(=O)OC)cc1`, for which the Potency entry was “inactive”.

Regarding `c1ccc2ccccc2c1`, the Potency result is “inactive”.

On to `CC(C)(CO)COC(=O)C(C)(C)CO`, for which the Potency entry is “inactive”.

In the case of `O=[N+]([O-])c1cccc(Cl)c1`, the Potency entry was “inactive”.

With `CC1COc2ccccc2N1C(=O)C(Cl)Cl` (centres undefined), the Potency is 30.6 µM (active) and 68.5 µM (active).

With `CCCCCCCCC`, the Potency result was “inactive”.

`Cc1cc(=O)[nH]c(C(C)C)n1`: the Potency entry was “inactive”.

As for `Nc1c(S(=O)(=O)O)cc(Br)c2c1C(=O)c1ccccc1C2=O`, the Potency result is “inactive”.

Take `Nc1cc(-c2ccncc2)c[nH]c1=O`: the Potency result was “inactive”.

Turning to `CCCCOCCO`, the Potency entry was “inactive”.

Take `CC(=O)Nc1ccc(C(=O)O)cc1`: the Potency entry was “inactive”.

As for `COCC(=O)O`, the “activity change, negative = inhibition” value was -5.02% [at 95 µM] (inactive).

Take `C=CC(=O)OCCCCCCCC(C)C`: the Potency entry is “inactive”.

Consider `CCCCCCCCCCCCOCC1CO1` (centres undefined), for which the Potency entry is “inactive”.

Consider `CCC(C)C=O` (centres undefined), for which the Potency result was “inactive”.

As for `O=S(=O)(O)c1cc(S(=O)(=O)O)c2c(N=Nc3ccccc3)c(O)ccc2c1`, the Potency result was “inactive”.

Regarding `CC1(C)CC(N=C=O)CC(C)(CN=C=O)C1` (centres undefined), the Potency result was “inactive”.

Turning to `Clc1cc(Cl)c(Cl)cc1Cl`, the Potency result was “inactive”.

On to `O=C(Cl)c1c(Cl)c(Cl)c(C(=O)Cl)c(Cl)c1Cl`, for which the Potency entry was “inactive”.

Take `CS(=O)(=O)c1ccc([C@@H](O)[C@@H](CO)NC(=O)C(Cl)Cl)cc1`: the Potency result was “inactive”.

For the molecule `C=C1C2CCC(C2)C1(C)C` (centres undefined), the Potency result was “inactive”.

With `CCOC(=O)[C@H](CCc1ccccc1)N[C@@H](C)C(=O)N1Cc2ccccc2C[C@H]1C(=O)O`, the Potency result was “inactive”.

With `C=C(C)C(=O)OCCCCCCCCCCCC`, the Potency entry is “inactive”.

In the case of `OC1CCCC1`, the “activity change, negative = inhibition” value was -0.804% (inactive).

`COCC(C)O` (centres undefined): the Potency result is “inactive”.

`Cc1ccc(C)c(C)c1`: the Potency entry was “inactive”.

On to `O=Nc1ccc(O)cc1`, for which the Potency result was “inactive”.

As for `OCCOCCOCCOCCO`, the Potency entry is “inactive”.

As to `CCCCOCCOCCOC(=O)CCCCC(=O)OCCOCCOCCCC`, the Potency entry is “inactive”.

Consider `CC[Si](OC(C)=O)(OC(C)=O)OC(C)=O`, for which the Potency entry is “inactive”.

`OC[C@@H](O)[C@H](O)[C@H](O)[C@@H](O)CO`: the Potency result was “inactive”.

These data come from PubChem BioAssay (Tox21).
